# Measured values reported in PubChem BioAssay AID485364 (National Center for Advancing Translational Sciences (NCATS), 2010).
# Among all 360,000 compounds or so, about 11,000 (3.1%) were called active. Not shown: some 4% with an inconclusive outcome. Shown is part of a subset that was picked to be rich in actives. Unmarked numbers belong to inactive results. The call rests on the fitted dose curve; in most records, active means well fitted inhibition curve with a large enough effect; inconclusive means small, poorly fitted or top-dose-only effect; inactive means no such curve, though single readings can be large or run the other way.
# Target: Schistosoma mansoni thioredoxin glutathione reductase (TGR) (UniProt Q962Y6)
# Assay: qHTS Assay for the Inhibitors of Schistosoma Mansoni Peroxiredoxins; further: nearly all actives have a fitted effect of over 60% in size
# Settings: purified TGR, DTNB reduction, TNB absorbance 405 nm; series mostly up to 114 µM; activity change, negative = inhibition: at the top concentration
# Source text: Schistosomiasis is a major neglected tropical disease that currently affects over 200 million. It is caused by different species of flatworms, such as Schistosoma mansoni. Over the last century, drugs to treat the disease have evolved from potassium antimonyl tartrate, artemisinin, oxamniquine, to praziquantel, with praziquantel remaining the universally-used single drug of choice over the past three decades. However, transmission rates have changed little with praziquantel, and there is evidence for the development of drug resistant parasites. Because there is currently no suitable alternative therapy available, there is an urgent need to identify new targets and drugs for schistosomiasis treatment. Thioredoxin glutathione reductase (TGR), one uniquely positioned S. mansoni enzyme, has been identified as a major component of the worms' distinct and compressed antioxidant "firewall". TGR is a multifunctional enzyme that catalyzes the interconversion between reduced and oxidized forms of both glutathione (GSH) and thioredoxins, thus making it an attractive new antiparasitic target. Recently, a quantitative high-throughput screen of the NIH Molecular Libraries Small Molecule Repository (MLSMR, ~71K at the time of the screen in 2007) was performed using an assay that targeted both TGR and peroxiredoxin2 (Prx2, an H2O2-reducing enzymatic component of the S. mansoni redox "firewall") by following the decrease of NADPH fluorescence. […] Additional mechanistic link between exogenous NO donation and parasitic injury for the oxadiazole-2-oxide class of compounds was also expanded and better defined. Although the screen addressed both TGR and Prx2, the assay required post-screen target deconvolution for further characterization of the actives. In addition, the fluorescence assay was also subject to fluorescence interference from compound library members. We have developed a 1536-well-based kinetic HTS assay to address TGR alone. The assay followed the reduction of 5, 5'-dithiobis (2-nitrobenzoic acid) (DTNB) (Ellman's reagent) by NADPH and measured the increase in absorbance at 412 nm of the reaction product, TNB. […] This assay format can be used to screen the current MLSMR collection (with >300K compounds available) to find novel TGR inhibitors. Furoxan is a good choice to serve as a positive control in the primary HTS assay.
# Three microliters of reagents (100 uM NADPH and 20 nM TGR or 100 uM NADPH as no-enzyme control) were dispensed into 1,536-well black clear-bottomed plates. Compounds (23 nL) were transferred via Kalypsys pin tool equipped with 1536-pin array (10 nL slotted pins, V&P Scientific, San Diego, CA). The plates were then be incubated for 15 min at room temperature, and 1 uL aliquot of 500 uM NADPH were added, immediately followed by a 1 uL aliquot of 15 mM DTNB to start the reaction. The plate was transferred to a ViewLux high-throughput CCD imager (Perkin-Elmer, Wellesley, MA) where kinetic measurements of the TNB absorbance were acquired using a 405 excitation filter. Throughout the screen, reagent bottles and all liquid lines were made light-tight to minimize reagent degradation. All screening operations were performed on a fully integrated robotic system (Kalypsys, San Diego, CA) containing one RX-130 and two RX-90 anthropomorphic robotic arms (Staubli, Duncan, SC). Library plates were screened starting from the lowest and proceeding to the highest concentration, and a "double-dipping" step of the highest concentration was required to access higher concentrations of compounds. Vehicle-only plates, with DMSO being pin-transferred to the entire column 5-48 compound area, were inserted uniformly at the beginning and the end of each library in order to monitor for and record any shifts in the background, which can be affected by reagent dispensers or loss in enzyme activity overtime. […]
# On the % scale 0 is the no-effect control and ±100 the full control effect; potency means the concentration at half of the fitted maximal effect.
SMILES,"activity change, negative = inhibition [%]",Potency
CC(C)(C)NC(=O)NCc1ccco1,-3.46,–
NS(=O)(=O)c1ccc2nc(NC(=O)COc3ccccc3)sc2c1,0.388,–
COCCCNC(=O)C1CC(=O)N(CCc2ccc(F)cc2)C1 (centres undefined),-14.2,–
CC(=O)N(C1=C(Cl)C(=O)c2ccccc2C1=O)c1ccc(C(=O)O)cc1,–,0.224 µM (active)
COc1ccc(Cl)cc1S(=O)(=O)N1CCC(c2ccncc2)CC1,-0.887,–
CCN(C(=O)CSc1ncn[nH]1)c1cccc2ccccc12,-5.37,–
COc1ccc(COCCN2CCN(S(=O)(=O)c3ccccc3)CCC2=O)cc1,-10.8,–
COc1cccc(NC(C)=[N+](C)CCNS(=O)(=O)c2ccc(Cl)cc2)c1,–,31.6 µM (active)
O=c1[nH]c(CSc2ncc(-c3ccc(F)cc3)n2Cc2ccco2)nc2ccccc12,0,–
CCOC(=O)C1CCN(C(=O)CSc2c3c(nc4ccc(Cl)cc24)CCCC3)CC1,-4.41,–
COc1ccc(NC(=O)CSc2nnc(-c3nnn(-c4ccc(F)cc4)c3C)o2)cc1,0.551,–
O=S(=O)(c1ccccc1)c1nc(Cc2ccccc2)oc1N1CCOCC1,–,2 µM (active)
COc1ccc(C(=O)CSc2c(C(C)C)cnc3c2c(=O)n(C)c(=O)n3C)cc1,-11.9,–
O=C(CNc1ccc(F)cc1F)NC(=O)NCc1ccco1,–,28.2 µM (active)
Cn1nc(-c2ccccc2)c(-c2ccccc2)c(C(=O)Nc2ccc(S(N)(=O)=O)cc2)c1=O,0.051,–
O=C(Nc1ccc2oc(-c3ccc(O)c(Br)c3)nc2c1)c1cc2ccccc2o1,-0.0022,–
Cc1ccc(C(=O)CC2(O)C(=O)N(CCc3ccccc3)c3ccc(Br)cc32)cc1 (centres undefined),0.876,–
CCc1ccc(-n2nc(C)c3c(C)cc(=O)n(CC(=O)Nc4ccc(F)cc4C)c32)cc1,-0.967,–
Cc1nnc(NC(=O)CCCOc2ccccc2)s1,0.399,–
COc1cc(OC)cc(C(=O)OCC(=O)Nc2sccc2C(N)=O)c1,3.69,–
COC(=O)c1ccccc1NC(=O)C(Cc1ccccc1)N1Cc2ccccc2C1=O (centres undefined),-0.352,–
Oc1c(C=Nc2cccc3nsnc23)ccc2ccccc12,–,7.94 µM (active)

SMILES,"activity change, negative = inhibition [%]",Potency
O=C(Nc1cc(C(F)(F)F)ccc1Cl)c1ccc2c(c1)CCN2S(=O)(=O)c1ccccc1,3.48,–
CC(C)C12CN3CC(C(C)C)(CN(C1)C3c1ccc(OCc3ccccc3)cc1)C2=O (centres undefined),1.3,–
Cc1ccc(Cl)cc1-c1ccc(/C=N/n2cnnc2)o1,5.78,–
CN(C)C(CNC(=O)c1cccc(S(=O)(=O)Nc2ccc(Br)cc2)c1)c1ccco1 (centres undefined),–,35.5 µM (active)
CC(=O)N1CCCc2cc(S(=O)(=O)N3CCC(C(=O)NC4CCCCC4)CC3)ccc21,5.19,–
Cc1ccc(SCC(=O)NC(=O)NCc2ccco2)c(C)c1,-29.6,–
Cc1nn2c(c1-c1ccccc1)N=C(c1ccco1)CC2c1ccccc1 (centres undefined),–,10 µM (active)
Cc1ccc(C)c(NC(=O)C2CCCN(S(=O)(=O)c3cn(C)cn3)C2)c1 (centres undefined),4.47,–
COc1ccc(-c2cn(-c3ccc(C)cc3)c(=O)n2CC(=O)Nc2ccc(OC)c(OC)c2)cc1,-2.58,–
COc1ccc(C2c3c(oc4ccccc4c3=O)C(=O)N2Cc2ccc3c(c2)OCO3)cc1 (centres undefined),4.84,–
Cc1ccc(C(=O)Nc2ccccc2F)cc1S(=O)(=O)N1CCOCC1,1.51,–
COCCCNC(=O)Cc1ccc(-n2c(C)nc3cccnc32)cc1,-7.9,–
CCCCn1c(SCC(=O)N2CCC(C(=O)OCC)CC2)nc2cc(S(N)(=O)=O)ccc21,-11.3,–
Cc1cc(C)c([N+](=O)[O-])cc1-c1ccc(/C=N/NC(=O)c2nonc2N)o1,-22.4,–
COc1cc([N+](=O)[O-])ccc1NC(=O)COC(=O)CCOc1ccc(C)cc1,–,35.5 µM (active)
CCOc1ccc(N2C(=O)/C(=C/c3ccc(C)o3)N(C)C2=S)cc1,–,28.2 µM (active)
CCOc1ccccc1CNC(=O)Nc1cn(CC(C)C)c(=O)c2ccccc12,-7.64,–
CCc1cccc(NC(=O)CN(c2ccc(C)c(C)c2)S(=O)(=O)c2ccsc2C(=O)OC)c1,7.42,–
Nc1c(N(Cc2ccco2)C(=O)c2cccc(F)c2)c(=O)[nH]c(=O)n1Cc1ccccc1,-25,–
CCn1c(=O)cc(SCC(=O)NCc2ccc3c(c2)OCO3)c2ccccc21,-0.229,–
O=C(COC(=O)CCC(=O)c1cccs1)NCc1ccco1,–,25.1 µM (active)
CC(C)CNc1ncnc2c1nnn2C,3.19,–

SMILES,"activity change, negative = inhibition [%]",Potency
Cc1oc2ccc(O)c(CN3CCOCC3)c2c1C(=O)Nc1cccc(Cl)c1C,1.69,–
COc1ccc(Cl)cc1NC(=O)Cn1nc(-c2ccc(C)cc2)n(C)c1=S,-1.27,–
C=Cn1c(C(=O)O)ccc1-c1ccc(OC)cc1,-6.86,–
NC(=O)c1ccsc1NC(=O)c1ccco1,–,44.7 µM (active)
CCOc1ccc(CCNC(=O)c2c(C)oc3ncn(C)c(=O)c23)cc1,0.186,–
Cc1cc(NC(=O)C2CCC(CNS(=O)(=O)c3ccc(Br)s3)CC2)ccc1Br (centres undefined),1.31,–
CCCC(O)(CCC)C(=O)NN(C(=O)CCl)c1cccc(C)c1,–,25.1 µM (active)
COC(=O)c1cc(C(=O)N(Cc2ccccc2)c2ccccn2)cc([N+](=O)[O-])c1,-1.34,–
CCOC(=O)CC1=CC(=O)Nc2ccccc2N1,0,–
O=C(Nc1ccc(F)cc1F)c1ccc2c(=O)n3c(nc2c1)CCCCC3,-3.37,–
FC(F)(F)c1cc(Nc2nc3ccccc3c3nncn23)ccc1Cl,-2.28,–
C=CCn1c(CNC(=O)c2ccco2)nnc1SCC(=O)c1ccc(OC)cc1,-29.4,–
CCN(CC(=O)Nc1cccc(S(N)(=O)=O)c1)Cc1nc2ccccc2c(=O)[nH]1,2.33,–
COC(=O)Cc1ccc(NC(=S)NCc2ccco2)cc1,-28.3,–
COc1cc(NC(=O)c2cc3ccc4cccnc4c3[nH]2)cc(OC)c1OC,12.9,–
Cc1cnc(CN(C)C(=O)CC2C(=O)NCCN2Cc2cccc(F)c2F)[nH]1 (centres undefined),-24.1,–
COc1ccc(-c2cn3c(C)c(C(=O)Nc4cc(C)cc(C)c4)sc3n2)cc1,-0.43,–
Cc1ccc(C)c(Nc2nnc(-c3ccc(C)c(S(=O)(=O)N4CCCCC4)c3)c3ccccc23)c1,4.43,–
CCOC(=O)C1=C(c2ccccc2)Nc2ncnn2C1c1ccc(Cl)cc1 (centres undefined),0.261,–
CCn1c(SCC(=O)Nc2cc(C)ccc2C)nnc1-c1cnccn1,8.8,–
